Where “and” joins values, the source holds several entries; their conditions need not be identical. Equal entries are not always repeated. The panel holds about 83,000 compounds, 20% with a hit somewhere; the sample as a whole holds those more often.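 Interpretation: 100, growth as untreated; towards 0, rising growth inhibition; 0, no net growth; 0 to -100, cell death. Compounds scoring below 10 were considered active.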 Calls of active or inactive are those of the source.

The test system of one experiment is NCI/ADR-RES ovarian. Description: NCI-60 one-dose screen, 48 h (100 = growth as untreated, 0 = no growth, -100 = all killed). The settings on record: 10 µM unless noted.
`NC(=O)Oc1cc(OC(N)=O)cc(N(CCCl)CCCl)c1`: the growth was 54.9% (inactive).
In the case of `CC[PH+](CC)CC.O=COC1OC([S-])C(OC=O)C(OC=O)C1OC=O.[Au+]` (configuration not stated), the growth was 18.7% (inactive).
For the compound `CCOC(=O)c1ccccc1C(=O)OCC`, the growth is 102% (inactive).
On to `C[C@@H]1C/C=C\C(=O)O[C@H](/C=C/C#C/C=C/C(C)(C)[C@@H](O)c2cccc(O)c2Br)[C@@H](C)/C=C/[C@H](C)C[C@H](OC(N)=O)C1`, for which the growth is 33.5% (inactive).
In the case of `Cc1c(C)c(N)c(C)c(C)c1N`, the growth is 96.1% (inactive).
The same measure, in the same setting: the result for `Nc1ccc(P(=O)(O)O)cc1` reads 93.1% (inactive) and 102% (inactive); that for `OCCN=Cc1c[nH]c2ccccc12`, 100% (inactive); that for `S=P(SP(=S)(c1ccccc1)c1ccccc1)(c1ccccc1)c1ccccc1`, 104% (inactive).
Same read-out and setting: the result for `CN1CCc2cc3c(cc2C1O)OCO3` (configuration not stated) reads 95.9% (inactive) and 107% (inactive).
Same read-out and setting: the result for `Cc1cc(NC(=O)NCCCOc2ccc(N3C(N)=NC(N)=NC3(C)C)cc2Cl)ccc1S(=O)(=O)F` reads 100% (inactive).

Another experiment has as its system T-47D breast. Described as above. The following applies: 10 µM unless noted.
For `CCCCn1c(=O)c(C(=O)NCc2ccccc2Cl)c(O)c2ccccc21`, the growth was 85.6% (inactive).
As to `O=C(NCCCN1CC1)Nc1cccc2ccccc12`, the growth is 86.4% (inactive).
In the case of `Oc1cc(N2CC2)c(O)cc1N1CC1`, the growth was 19.2% (inactive).
The same measure, in the same setting: the result for `CC12CCC3C4CCC(=O)C=C4CCC3C1CC1CC(=O)OC12` (configuration not stated) reads 101% (inactive); that for `CCOP(=O)(OCC)C(=O)N(CC)CC`, 96.3% (inactive); that for `C#Cc1cccc(Nc2nc(Cl)nc3cc(NC(=O)CF)ccc23)c1`, 79.5% (inactive).
For the compound `CC[C@H](C)[C@H](NC(=O)[C@H]1CCCCN1C)C(=O)N(C)[C@H](C(=O)NC12CC(C(=O)N[C@@H](Cc3ccccc3)C[C@H](C)C(=O)OC)(C1)C2)C(C)C`, the growth was 85.7% (inactive).
Same read-out and setting: the result for `CN1CCC2(CC1)C(C#N)C(=O)NC(=O)C2C#N` (configuration not stated) reads 107% (inactive).
On the same count and under the same terms, the result for `CC12CCC3C(CCC4CC(O)CCC43C)C1CCC2=O` (configuration not stated) reads 113% (inactive); that for `C=CC[PH+](c1ccccc1)c1ccccc1.C=CC[PH+](c1ccccc1)c1ccccc1.[Pt+2].[S-]c1nc2ccccc2[nH]1.[S-]c1nc2ccccc2[nH]1`, -6.06% (active).
For the compound `Cc1cc[c-]cc1.Fc1c[c-]c(-c2ccccn2)c(F)c1.[Pt+2].c1ccc([PH+](c2ccccc2)c2ccccn2)cc1`, the growth is 23.5% (inactive).
The same measure, in the same setting: the result for `C=C[Se]CC(=O)/C=C/c1ccccc1` reads 82.3% (inactive).
The same measure, in the same setting: the result for `CCCCCCCCCCCCCCCCCC1OCC(COC(=O)O[C@@H](C(=O)O[C@H]2C[C@@]3(O)[C@@H](OC(=O)c4ccccc4)[C@@H]4[C@]5(OC(C)=O)CO[C@@H]5C[C@H](O)[C@@]4(C)C(=O)[C@H](OC(C)=O)C(=C2C)C3(C)C)[C@@H](NC(=O)c2ccccc2)c2ccccc2)O1` (some centres not stated) reads 32.9% (inactive); that for `CC1(C)C=Cc2c(ccc3c2[N+]([O-])=C2C3=C[C@@]34NC(=O)[C@]5(CCCN5C3=O)C[C@@H]4C2(C)C)O1`, 53.2% (inactive).
The same measure, in the same setting: the result for `O=C(O)C1C(C(=O)O)C2(Cl)C(Cl)=C(Cl)C1(Cl)C2(Cl)Cl` (configuration not stated) reads 98.7% (inactive); that for `CNC(=O)O/N=C(\SC)C(=O)N(C)C`, 97.1% (inactive).
As to `C[C@]12CCc3sc(Nc4ccc(F)cc4F)nc3C1=CC[C@@H]1[C@@H]2CC[C@]2(C)C(=O)CC[C@@H]12`, the growth was 48.9% (inactive).
Turning to `N#CC(C#N)=C(C#N)C#N`, the growth is 95.8% (inactive).
Still for that read-out and setting: the result for `N#CCC(=O)c1ccccc1` reads 99.4% (inactive); that for `O=C(O)c1ccc(=O)[nH]c1`, 88.8% (inactive) and 89.6% (inactive); that for `CC[C@H](C)[C@H](NC(=O)CN(C)C)C(=O)N(C)[C@H](C[C@@H](OC(C)=O)c1nc(C(=O)NC23C4C5C2C2C3C4C52C(=O)OC)cs1)C(C)C` (some centres not stated), 62.9% (inactive).
As for `CNC(=O)Oc1ccc(Cl)cc1SSc1cc(Cl)ccc1OC(=O)NC`, the growth was 57.2% (inactive).
With `CC(=O)OC1CC2(O)C(CCC3(C)C(c4ccc(=O)oc4)CCC32O)C2(C)CCC(OC3OC(CO)C(O)C(O)C3O)C=C12` (configuration not stated), the growth was -9.39% (active).
Still for that read-out and setting: the result for `Oc1ccc(O)c(Cl)c1` reads 89.1% (inactive); that for `CC(=O)Nc1nc2c(s1)C1=CC[C@H]3[C@@H]4CC[C@H](OC(C)=O)[C@@]4(C)CC[C@@H]3[C@@]1(C)CC2`, 74.3% (inactive); that for `O=C(O)C(F)F`, 96.6% (inactive).
Consider `CC[C@H](C)[C@H](NC(=O)C12CC(NC)(C1)C2)C(=O)N(C)[C@H](C[C@@H](OC(C)=O)c1nc(C(=O)N[C@@H](Cc2ccccc2)C[C@H](C)C(=O)OC)cs1)C(C)C`, for which the growth is 51.9% (inactive).
Same read-out and setting: the result for `NC(=O)Oc1cc(OC(N)=O)cc(N(CCCl)CCCl)c1` reads 53.6% (inactive).
Same read-out and setting: the result for `CC[PH+](CC)CC.O=COC1OC([S-])C(OC=O)C(OC=O)C1OC=O.[Au+]` (configuration not stated) reads -82.7% (active).
On the same count and under the same terms, the result for `CCOC(=O)c1ccccc1C(=O)OCC` reads 100% (inactive); that for `C[C@@H]1C/C=C\C(=O)O[C@H](/C=C/C#C/C=C/C(C)(C)[C@@H](O)c2cccc(O)c2Br)[C@@H](C)/C=C/[C@H](C)C[C@H](OC(N)=O)C1`, 12.6% (inactive); that for `Cc1c(C)c(N)c(C)c(C)c1N`, 92.6% (inactive).
Take `Nc1ccc(P(=O)(O)O)cc1`: the growth was 101% (inactive).
For the compound `OCCN=Cc1c[nH]c2ccccc12`, the growth was 94.5% (inactive).
As for `S=P(SP(=S)(c1ccccc1)c1ccccc1)(c1ccccc1)c1ccccc1`, the growth was 103% (inactive).
Turning to `CN1CCc2cc3c(cc2C1O)OCO3` (configuration not stated), the growth was 69.3% (inactive) and 102% (inactive).
Still for that read-out and setting: the result for `Cc1cc(NC(=O)NCCCOc2ccc(N3C(N)=NC(N)=NC3(C)C)cc2Cl)ccc1S(=O)(=O)F` reads 51.1% (inactive).

The values are drawn from PubChem BioAssay (NCI).
